Measurements reported in PubChem BioAssay AID1159580 (chemical genetic matrix, 2015).
Several values for one entry are separate records, joined by “and”; a condition that tells them apart may be missing. Equal values may be shown once. Hit rate of the full screen: of about 5,500 compounds, about 2,000 (36%) were called active. Another 18% or so got no clear call; they are omitted. No stated cut-off is given here; in the data, active means normalized growth mostly below about 0.91 (no sharp cut-off); inconclusive means no clear call, values can overlap the other calls; inactive means mostly above about 0.92. Some of the results follow.

Experiment: chemical genetic growth profiling, strain panel (AID 1159580);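 further: tested at 20 µM; growth read once vehicle control cultures reached saturation at 30 °C; 1 = growth at the plate median or of vehicle wells; lower values mean less growth of the strain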
Settings: S. cerevisiae deletion strains, growth OD

Measured: normalized growth

Nc1ccc(S(=O)(=O)Nc2ccccn2)cc1
inactive: locus YAL013W, strain DEP1, hits give low values 1.02 | locus YAL021C, strain ccr4, hits give low values 1 | locus YAL026C, strain drs2, hits give low values 1.01 | locus YAL030W, strain snc1, hits give low values 1.01 | locus YBL061C, strain skt5, hits give low values 1.01 | locus YBR009C, strain hhf1, hits give low values 0.983 | locus YBR021W, strain FUR4, hits give low values 1.04 | locus YBR023C, strain chs3, hits give low values 1.01 | locus YBR171W, strain sec66, hits give low values 1.01 | locus YBR229C, strain ROT2, hits give low values 1.01 | locus YBR231C, strain swc5, hits give low values 1.03 | locus YBR279W, strain paf1, hits give low values 1.01 | locus YCL011C, strain gbp2, hits give low values 0.99 | locus YCL016C, strain dcc1, hits give low values 1 | locus YCL029C, strain bik1, hits give low values 1 | locus YCL069W, strain vba3, hits give low values 1 | locus YCR088W, strain abp1, hits give low values 1 | locus YDL005C, strain med2, hits give low values 1.02 | locus YDL035C, strain GPR1, hits give low values 1.01 | locus YDL040C, strain nat1, hits give low values 1.01 | locus YDL074C, strain BRE1, hits give low values 1.02 | locus YDL101C, strain DUN1, hits give low values 1 | locus YDL134C, strain PPH21, hits give low values 1.01 | locus YDL185W, strain tfp1, hits give low values 0.982 | locus YDL192W, strain arf1, hits give low values 0.996 | locus YDR001C, strain nth1, hits give low values 1.01 | locus YDR069C, strain doa4, hits give low values 1.02 | locus YDR101C, strain arx1, hits give low values 0.987 | locus YDR137W, strain rgp1, hits give low values 1.01 | locus YDR159W, strain sac3, hits give low values 0.986 | locus YDR162C, strain NBP2, hits give low values 1 | locus YDR195W, strain ref2 1.04 | locus YDR297W, strain sur2, hits give low values 1.01 | locus YDR318W, strain mcm21, hits give low values 0.988 | locus YDR334W, strain swr1, hits give low values 1.01 | locus YDR335W, strain msn5, hits give low values 1.01 | locus YDR388W, hits give low values 0.988 | locus YDR392W, strain spt3, hits give low values 0.951 | locus YDR502C, strain sam2, hits give low values 0.996 | locus YEL003W, strain gim4, hits give low values 1.02 | locus YEL037C, strain rad23, hits give low values 1.01 | locus YEL061C, strain CIN8 (second series), hits give low values 1.01 | locus YEL061C, strain CIN8, hits give low values 1.01 | locus YER015W, strain faa2, hits give low values 1.02 | locus YER016W, strain bim1, hits give low values 0.996 | locus YER110C, hits give low values 0.993 | locus YER111C, strain swi4, hits give low values 1.01 | locus YER155C, strain BEM2 (second series), hits give low values 1.01 | locus YER155C, strain BEM2, hits give low values 1.01 | locus YER167W, strain BCK2, hits give low values 1 | locus YFR010W, strain ubp6, hits give low values 1.02 | locus YGL078C, strain dbp3, hits give low values 1 | locus YGL086W, strain mad1, hits give low values 1 | locus YGL167C, strain pmr1, hits give low values 1.02 | locus YGL173C, strain kem1, hits give low values 1.02 | locus YGL227W, strain vid30, hits give low values 1.02 | locus YGL240W, strain doc1, hits give low values 1.02 | locus YGL248W, strain PDE1, hits give low values 1.02 | locus YGL253W, strain hxk2, hits give low values 0.999 | locus YGR135W, strain pre9, hits give low values 1.01 | locus YGR229C, strain SMI1, hits give low values 1.02 | locus YGR252W, strain gcn5, hits give low values 1.03 | locus YHR013C, strain ard1, hits give low values 1.01 | locus YHR027C, strain rpn1, hits give low values 1.01 | locus YHR030C, strain SLT2, hits give low values 1.01 and 0.97 | locus YHR079C, strain IRE1 (second series), hits give low values 0.992 | locus YHR079C, strain IRE1, hits give low values 0.985 | locus YHR094C, strain hxt1, hits give low values 0.99 | locus YHR129C, strain ARP1, hits give low values 1.02 | locus YHR142W, strain chs7, hits give low values 0.98 | locus YHR200W, strain rpn10, hits give low values 0.986 | locus YIL066C, strain RNR3, hits give low values 1.01 | locus YIL073C, strain SPO22, hits give low values 0.989 | locus YIL125W, strain kgd1, hits give low values 0.983 | locus YIR030C, strain dcg1, hits give low values 0.996 | locus YJL092W, strain hpr5, hits give low values 1.02 | locus YJL095W, strain BCK1 (second series), hits give low values 1.01 | locus YJL095W, strain BCK1, hits give low values 1.02 and 0.979 | locus YJL115W, strain asf1, hits give low values 1.01 | locus YJL129C, strain trk1, hits give low values 1.02 | locus YJL134W, strain LCB3, hits give low values 1 | locus YJL154C, strain vps35, hits give low values 1.02 | locus YJL164C, strain tpk1, hits give low values 0.972 | locus YJL166W, strain qcr8, hits give low values 1.02 | locus YJL168C, strain set2, hits give low values 0.99 | locus YJL187C, strain SWE1 (second series), hits give low values 1.01 | locus YJR043C, strain POL32, hits give low values 1 | locus YJR066W, strain TOR1, hits give low values 0.928
